About 9,100 (2.8%) of roughly 320,000 compounds were called active. Where a call stands in place of a potency, no number is given. Inconclusive results (about 3%) are left out. Only a selection was taken, and actives are over-represented in it overall. A number with no mark means an inactive call. Calls follow the shape of the dose curve; as a rule, active = well fitted activation curve with a large enough effect; inconclusive = small, poorly fitted or top-dose-only effect; inactive = no such curve, though single readings can be large or run the other way.
assay: qHTS Assay for Rab9 Promoter Activators; settings: Huh7 Rab9 promoter-luciferase reporter, luminescence, 24 h; series mostly up to 9.22 µM; also: nearly all actives have a fitted effect of over 60% in size
Method in brief: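 Rab9 promoter-driven luciferase in stably transfected Huh7 cells; 1500 cells/well rested 2 h, exposed to compound in DMSO for 24 h at 37 °C, 5% CO2. Luminescence read 10 min after adding luciferase reagent at ambient temperature.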
Potency is read from the fitted curve at half-maximal effect.

SMILES	Potency	activation, negative = inhibition
O=C(Nc1cccc([N+](=O)[O-])c1)c1ccc2c(c1)OCO2	inactive	–
CC(=O)c1ccc(N2CCN(CC(O)c3ccccc3)CC2)cc1 (configuration not stated)	inactive	–
Cc1ccc(-c2cn(S(=O)(=O)c3cccc([N+](=O)[O-])c3)nc2N)cc1	inactive	–
C=C(C)CNc1cc(S(=O)(=O)N2CCOCC2)ccc1Oc1ccccc1	inactive	–
Cc1cc(=O)oc2cc(NC(=O)C(C)Oc3ccccc3)ccc12 (configuration not stated)	inactive	–
Cc1ccc(NC(=O)Nc2ccc3oc(C)nc3c2)cc1	1580 nM (active)	–
Cc1cc(/C=N/NC(=O)c2cccnc2)c(C)n1CC(C)C	2820 nM (active)	–
O=C(NCCc1c[nH]c2ccccc12)c1cccc(Br)c1	–	-1.43% [at 1.84 µM]
Cc1cccc(-n2cnc(C(=O)NNC(=S)Nc3ccccc3)c2)n1	inactive	–
CCOc1ccc2nc(C(=O)N3CCCC(C)C3)sc2c1 (configuration not stated)	1780 nM (active)	–
O=C(OC1CCCCC1=O)c1cccc(S(=O)(=O)NCc2ccccc2)c1 (configuration not stated)	inactive	–
CN(CC(=O)Nc1cccc(F)c1)C(=O)CC1CCCC1	inactive	–
COc1ccc(S(=O)(=O)N2CCOCC2)cc1NC(=O)Cc1coc2cc(C)ccc12	inactive	–
CN(C)/C=C(/C(=O)c1ccc(Cl)c(Cl)c1)c1nnnn1-c1ccccc1	inactive	–
CC(C)(C)C(=O)CSc1ccc(S(=O)(=O)N2CCCC2)cn1	inactive	–
CN(Cc1ccccn1)Cc1nc(-c2ccc(Cl)cc2)no1	inactive	–
O=C(N/N=C/c1ccccn1)c1cccnc1	inactive	–
CC(C)C(=O)Nc1ccc(C(=O)NNC(=O)c2cccs2)cc1	inactive	–
O=C(NCc1cccc(Cl)c1)C1=CC=CN2CCS(=O)(=O)N=C12	inactive	–
Cc1ccc(N(CC(=O)NCC2CCCO2)C(=O)CNS(=O)(=O)c2ccc(Cl)cc2)cc1 (configuration not stated)	inactive	–
CC(C)(C)NC(=O)CSC(=Nc1ccccc1F)NC#N	3980 nM (active)	–
CN(Cc1ccccc1)C(=O)COc1ccccc1	2240 nM (active)	–
CCCn1c(=O)c(C(=O)Nc2cc(C)ccn2)c(O)c2ccccc21	inactive	–

SMILES	Potency	activation, negative = inhibition
O=C(Cc1cccs1)Nc1nnc(C2CC2)s1	inactive	–
O=c1oc(-c2ccco2)nc2sc3c(c12)CCCCC3	3550 nM (active)	–
COc1ccc(OCC(=O)Nc2nnc(-c3ccco3)s2)cc1	inactive	–
CCCOC1CCCN(C(=O)c2cc(COc3cncc(Cl)c3)on2)C1 (configuration not stated)	1410 nM (active)	–
O=C(OCC(=O)N1CCN(C(=O)c2ccco2)CC1)c1ccc(Cl)c(Cl)c1	inactive	–
Cc1ccc(Nc2ncnc3c2cnn3C)c(C)c1	inactive	–
Cc1cc(C(=O)COC(=O)CNC(=O)c2ccc(F)cc2)c(C)n1Cc1ccco1	3160 nM (active)	–
COc1cc2c(cc1OC)/C(=C/C(=O)c1ccc(NC(C)=O)cc1)NCC2	inactive	–
Cc1ccc(-c2nc(C#N)c(NCCCn3ccnc3)o2)cc1	3980 nM (active)	–
COc1ccc(/C=C/c2nnc(NC(=O)C(C)C)s2)cc1	inactive	–
Cc1cccc(-c2noc(CCC(=O)NC3CCCC3)n2)c1	inactive	–
Cc1ccc(OCC(=O)Nc2ccc(-c3nnc(-c4ccco4)o3)cc2)cc1	2820 nM (active)	–
COc1ccc(S(=O)(=O)N2CCOCC2)cc1NC(=O)Cc1c(F)cccc1Cl	inactive	–
CS(=O)(=O)c1ccc2nc(NC(=O)c3ccc(Cl)nc3)sc2c1	inactive	–
COc1ccc(C)cc1NC(=O)CN1c2cccc3cccc(c23)S1(=O)=O	inactive	–
COc1ccc(/C=C2\SC(=O)N(CCC(=O)NCCCn3ccnc3)C2=O)cc1	inactive	–
CC(C)C(=O)OCC(=O)Nc1ccc2c(c1)CCC2	inactive	–
CC(=O)NC1C(Oc2ccc(C)cc2)OC2COC(c3ccco3)OC2C1O (configuration not stated)	inactive	–
O=C(CN1C(=O)c2ccccc2S1(=O)=O)NC1CCCCC1	inactive	–
CCN(CC)C(=O)c1sc2nc(-c3ccccc3)ccc2c1N	1780 nM (active)	–
COc1ccc(/C=N/Nc2nc(-c3ccc(C)cc3)c(C#N)c(=O)[nH]2)cc1	inactive	–
Cc1nn(C(C)C(=O)N2CCOCC2)c(=O)c2nn(-c3ccccc3)c(C)c12 (configuration not stated)	inactive	–
CCN(CC(=O)Nc1cc(Cl)ccc1C)C(=O)CSCc1ccccc1	inactive	–

SMILES	Potency	activation, negative = inhibition
Cc1cccc(C)c1NC(=O)COC(=O)c1c(C)nn(-c2ccccc2)c1C	inactive	–
CCCN(CCC)CC(O)COc1ccccc1C(=O)Nc1ccccc1 (configuration not stated)	inactive	–
Cc1ccc(S(=O)(=O)N(C)C)cc1NC(=O)c1ccc(-n2cncn2)c([N+](=O)[O-])c1	inactive	–
O=C(Nc1ccc2c(c1)OCCO2)C1CCCC1	inactive	–
O=C(COC(=O)c1ccc2c(c1)OCCO2)NCc1ccccc1	inactive	–
CN(C)C(=O)COC(=O)c1cccc(S(=O)(=O)N2CC3(C)CC2CC(C)(C)C3)c1 (configuration not stated)	inactive	–
COC(=O)C1CCN(CC(N)=O)CC1	inactive	–
COc1ccc(CCCc2nnc(SCc3nc4ccccc4c(=O)[nH]3)n2C)cc1	inactive	–
Cc1ccc(F)cc1NC(=O)CSCc1c(C)noc1C	inactive	–
O=S(=O)(NCCCN1CCOCC1)c1ccc(F)c(Cl)c1	inactive	–
CCOC(=O)c1ccc(NC(=O)c2cccnc2)cc1	inactive	–
O=C(Nc1ccc2c(c1)OCCO2)c1cnccn1	2000 nM (active)	–
O=C(CSCc1ccccc1)N1CCc2ccccc21	1780 nM (active)	–
O=c1ccc2c(-c3ccccc3S(=O)(=O)O)c3ccc(O)c(O)c3oc-2c1O	inactive	–
Cn1c(-c2ccco2)nc2cc3ccccc3cc21	3980 nM (active)	–
O=C(Nc1ccc([N+](=O)[O-])cc1)OCCc1ccccn1	3550 nM (active)	–
O=C(NCCc1ccccc1)c1ccc2c(c1)N(Cc1ccccc1)CCS2	inactive	–
CN(C)S(=O)(=O)c1cc(C(=O)Nc2ccn(C)n2)c(Cl)cc1Cl	inactive	–
CCCc1ccc(-c2csc(NC(=O)Cc3cccs3)n2)cc1	inactive	–
FC(F)(F)c1ccnc(Oc2ccc(C3=NCCS3)cc2)c1	708 nM (active)	–
O=C(Nc1ccnc(-c2ccncc2)n1)c1cccs1	inactive	–

Source: PubChem BioAssay AID485297 (National Center for Advancing Translational Sciences (NCATS), 2010)
